Consider 6 molecules from PubChem BioAssay (Tox21).

The target in assay [1] is Progesterone receptor (Homo sapiens) (UniProt P06401). The assay can be described thus: qHTS assay to identify small molecule agonists of the progesterone receptor (PR) signaling pathway (AID 1346784; calls by dose curve; note: nearly all actives have a fitted effect of over 30% in size). A digest of the protocol: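 Agonist mode, quantitative HTS format in a HEK 293T line expressing a UAS-controlled beta-lactamase reporter; 16 hr compound exposure at 37C in 2% charcoal-stripped FBS, then LiveBLAzer B/G FRET fluorescence.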
In general terms: In qHTS, concentration-response curves come from the screen itself.

The target is the same in assay [2]. The assay can be described thus: qHTS assay to identify small molecule antagonists of the progesterone receptor (PR) signaling pathway (AID 1346795; active = well fitted inhibition curve with a large enough effect in the signal ratio in the repeat runs, not every such curve was filed as active; the % refers to the signal ratio). A digest of the protocol:
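HEK293T PR-UAS-bla reporter cells in charcoal-stripped serum (2%) received compound after a 6 hr settling period, followed by R5020 agonist at 1 nM final; 16 hr incubation preceded the FRET substrate step and fluorescence measurement.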

The nature of assay [3]: qHTS assay to identify small molecule antagonists of the progesterone receptor (PR) signaling pathway - cell viability counter screen (AID 1346798). Note: series mostly up to about 92 µM; nearly all actives have a fitted effect of over 50% in size. A digest of the protocol:
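Same-well multiplex: after 16 hr at 37C with compound and R5020 stimulation, HEK293T cells carrying a UAS-bla reporter received LiveBLAzer substrate (2 hr RT), then CellTiter-Glo (30 min RT) for luminescent viability.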

A short description of assay [4]: qHTS assay to identify small molecule agonists of the progesterone receptor (PR) signaling pathway - cell viability counter screen (AID 1346799; calls by dose curve; note: nearly all actives have a fitted effect of over 45% in size). Summed up:
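Counter screen for cytotoxicity: compound-treated PR-UAS-bla HEK293T cells (16 hr, 37C, 5% CO2) were assayed with CellTiter-Glo, luminescence measured after 30 min at room temperature.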

Assay [5] in a line: qHTS assay to identify small molecule antagonists of the TGF-beta/Smad signaling pathway - cell viability counter screen (AID 1346824). Note: nearly all actives have a fitted effect of over 50% in size. Summed up:
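Cytotoxicity counter-screen run in the same wells as the beta-lactamase Smad reporter read: CellTiter-Glo luminescence after 30 min at room temperature. HEK 293T SBE-bla cells had 5 hr compound exposure at 37 C with TGF-beta1 (0.25 ng/mL stock).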

A short description of assay [6]: qHTS assay to identify small molecule agonists of the TGF-beta/Smad signaling pathway - cell viability counter screen (AID 1346829). Note: top concentration of the series differs between compounds; nearly all actives have a fitted effect of over 45% in size. Summed up: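 HEK 293T SBE-bla line, 5 hr compound exposure at 37 C, multiplexed CellTiter-Glo viability read by luminescence.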
Assay [7] can be described thus: qHTS assay to identify small molecule agonists of the TGF-beta/Smad signaling pathway (AID 1346859; active = well fitted activation curve with a large enough effect in the signal ratio in the repeat runs, not every such curve was filed as active; the % refers to the signal ratio; note: series mostly up to about 77 µM). A digest of the protocol: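 Smad-responsive beta-lactamase reporter cells (HEK 293T) received compounds from DMSO stocks after overnight attachment, were incubated 5 hr, then treated 2 hr with FRET substrate before dual-emission fluorescence measurement (405 nm excitation).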

Assay [8] addresses Thyrotropin-releasing hormone receptor (Homo sapiens) (UniProt P34981). Description: qHTS assay to identify small molecule antagonists of the thyrotropin-releasing hormone receptor (TRHR) signaling pathway (AID 1346877; active = well fitted inhibition curve with a large enough effect in the repeat runs, not every such curve was filed as active; note: series mostly up to about 51 µM). Summed up: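 Cells (TRHR-HEK293) are plated and kept 18 h at 37 °C/5% CO2. A calcium-sensitive dye is added for 2 h, compound follows for 5 min at room temperature, and TRH is then given at 1 nM final.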

Assay [9] shares this target. The assay can be described thus: qHTS assay to identify small molecule agonists of the thyrotropin-releasing hormone receptor (TRHR) signaling pathway (AID 1346891; calls by dose curve;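 note: HEK293 cells expressing TRHR with calcium dye readout; series mostly up to about 58 µM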). A digest of the protocol:
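Agonist-mode calcium mobilisation screen: TRHR-transfected HEK293 cells cultured overnight (18 h), dye-loaded for 2 h at 37 °C, exposed to compounds, and monitored by fluorescence for 3 min.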

The nature of assay [10]: Human pregnane X receptor (PXR) small molecule agonists, qHTS cell viability counter screen (AID 1346977). Note: nearly all actives have a fitted effect of over 50% in size. Summed up: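 Measures live-cell protease fluorescence (CellTiter-Fluor) in PXR-Luc HepG2 cells treated 24hr with compounds at 37C. Cells had 5hr to attach before pin transfer of DMSO solutions.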
Assay [11] is described as follows: Caspase-3/7 induction in HepG2 cells by small molecules, qHTS assay (AID 1346978). Note: nearly all actives have a fitted effect of over 15% in size. Summed up:
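Caspase-3/7 induction was measured by Caspase-Glo 3/7 luminescence (30 min, room temperature) after a 17 hr compound exposure of wild-type HepG2 cells seeded at 2,000 per well and pre-incubated 5 hr.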

The nature of assay [12]: Caspase-3/7 induction in CHO-K1 cells by small molecules, qHTS assay (AID 1346980). Note: nearly all actives have a fitted effect of over 15% in size. A digest of the protocol: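 Luminescent Caspase-Glo 3/7 read (30min, room temperature) quantified apoptosis induction. Cells were wild-type CHO-K1, treated with compound for 17hr at 37 C and 5% CO2.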
The nature of assay [13]: Caspase-3/7 induction in HepG2 cells by small molecules, qHTS cell viability counter screen (AID 1346981). Note: series mostly up to about 92 µM; nearly all actives have a fitted effect of over 30% in size. A digest of the protocol: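 Steps: seed 2,000 HepG2 cells per well; incubate 5 hr at 37 C; pin-add compounds in DMSO; incubate 16 hr; add CellTiter-Fluor; after 1 hr at 37 C and 5% CO2, read fluorescence.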
Assay [14] is described as follows: Caspase-3/7 induction in CHO-K1 cells by small molecules, qHTS cell viability counter screen (AID 1346979). Note: nearly all actives have a fitted effect of over 35% in size. Summed up:
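In the same wells as the caspase read, viability of compound-treated wild-type CHO-K1 cells was assessed using CellTiter-Fluor, added after 16hr at 37C and measured by fluorescence following 1hr further incubation.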

For assay [15], the target named is Nuclear receptor subfamily 1 group I member 2 (Rattus norvegicus) (UniProt Q9R1A7). The assay can be described thus: Rat pregnane X receptor (rPXR) activation by small molecules, qHTS assay (AID 1346983). Note: nearly all actives have a fitted effect of over 20% in size. As to conditions: rPXR luciferase reporter cells, One-Glo luminescence, 24 h; max activation: stronger effect = higher value. Summed up: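 Luminescent readout (One-Glo luciferase, 30 min room temperature) followed 24 hr compound treatment at 37 C of rPXR cells plated 2,000 per well and preincubated 5hr; qHTS format with compounds delivered in DMSO.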

Assay [16] deals with Nuclear receptor subfamily 1 group I member 2 (Homo sapiens) (UniProt O75469). Description: CYP3A4 induction through human pregnane X receptor (PXR) by small molecules, qHTS assay (AID 1346984). Note: nearly all actives have a fitted effect of over 40% in size. A digest of the protocol:
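Steps: seed DPX-2 cells, 5 hr at 37C; pin-transfer compounds; 24 hr at 37C; add Luciferin-IPA (3uM final), 3 hr at 37C; add One-Glo, 30 min RT; read luminescence.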

For assay [17] the target is unchanged. Description: Human pregnane X receptor (PXR) activation by small molecules, qHTS assay (AID 1346985). Note: nearly all actives have a fitted effect of over 40% in size. Summed up:
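DPX-2 cells (HepG2 co-transfected with a PXR response element and a CYP3A4-promoter luciferase construct) were seeded at 2,000 per well, rested 5 hr at 37C, then exposed to DMSO-dissolved compounds for 24 hr. Activation was read as luciferase luminescence.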

Assay [18] has as its target Cytochrome P450 2D6 (Homo sapiens) (UniProt P10635). The assay can be described thus: Cytochrome P450 Family 2 Subfamily D Member 6 (CYP2D6) small molecule antagonists: luciferase reporter qHTS assay (AID 1671196). Note: nearly all actives have a fitted effect of over 50% in size. Note: potency is the fitted concentration of half-maximal effect. Summed up:
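P450-Glo format: CYP2D6 converts a proluciferin substrate to luciferin in an NADPH-driven reaction lasting 1 h at room temperature. Light output, proportional to CYP2D6 activity, reflects interference by test chemicals.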
(Reporter assays use an easily measured gene product as a stand-in for the process of interest.)

Assay [19] deals with Cytochrome P450 2C19 (Homo sapiens) (UniProt P33261). Description: Cytochrome P450 Family 2 Subfamily C Member 19 (CYP2C19) small molecule antagonists: luciferase reporter qHTS assay (AID 1671197). Note: nearly all actives have a fitted effect of over 65% in size. Note: potency is the fitted concentration of half-maximal effect. Summed up: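 First, compounds are pinned into enzyme-substrate mix and held 10 min at room temperature. Second, NADPH regeneration solution is added and plates incubate 1 h at 37C. Third, detection reagent is added and luminescence read after 20 min.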

The target of assay [20] is Nuclear receptor subfamily 1 group I member 2 (Homo sapiens) (UniProt O75469). The assay can be described thus: Human pregnane X receptor (PXR) small molecule agonists, qHTS assay (AID 1346982). Note: nearly all actives have a fitted effect of over 35% in size. A digest of the protocol: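 Agonist mode qHTS: PXR-Luc HepG2 cells plated 5 hr before DMSO-dissolved compounds were pinned in, cultured 24 hr at 37 C, 5% CO2; ONE-Glo luminescence readout.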

Values joined by “and” are separate entries in the source; they are usually repeats but may differ in a detail not shown here. Identical values can stand only once. Results filed as inconclusive are left out. More than one record can exist for a structure, and the calls need not agree. Active and inactive are the calls of the source. Unless noted, calls come from the whole dose curve; as a rule, active = well fitted curve in the direction sought with a large enough effect in the repeat runs; inconclusive = weak or mixed curves; inactive = no such curve, though single readings can be large; an effect the other way counts as inactive or inconclusive.
% is set by controls: 0 for no effect and ±100 for the full control effect.

Sequence of Cytochrome P450 2D6 (Homo sapiens) (P10635 whole entry, looked up): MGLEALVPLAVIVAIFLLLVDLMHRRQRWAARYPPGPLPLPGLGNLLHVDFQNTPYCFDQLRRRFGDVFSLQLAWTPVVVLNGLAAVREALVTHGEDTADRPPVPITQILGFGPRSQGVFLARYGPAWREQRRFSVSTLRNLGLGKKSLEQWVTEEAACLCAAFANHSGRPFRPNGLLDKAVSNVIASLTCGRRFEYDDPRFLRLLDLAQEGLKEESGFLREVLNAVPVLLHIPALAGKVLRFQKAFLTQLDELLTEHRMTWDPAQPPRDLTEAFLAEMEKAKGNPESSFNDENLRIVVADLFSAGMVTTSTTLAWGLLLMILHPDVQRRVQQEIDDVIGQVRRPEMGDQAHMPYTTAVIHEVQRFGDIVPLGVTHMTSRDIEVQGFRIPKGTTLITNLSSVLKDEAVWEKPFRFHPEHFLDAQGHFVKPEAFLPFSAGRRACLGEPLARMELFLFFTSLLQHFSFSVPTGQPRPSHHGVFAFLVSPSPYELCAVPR
Sequence of Cytochrome P450 2C19 (Homo sapiens) (P33261 whole entry, looked up): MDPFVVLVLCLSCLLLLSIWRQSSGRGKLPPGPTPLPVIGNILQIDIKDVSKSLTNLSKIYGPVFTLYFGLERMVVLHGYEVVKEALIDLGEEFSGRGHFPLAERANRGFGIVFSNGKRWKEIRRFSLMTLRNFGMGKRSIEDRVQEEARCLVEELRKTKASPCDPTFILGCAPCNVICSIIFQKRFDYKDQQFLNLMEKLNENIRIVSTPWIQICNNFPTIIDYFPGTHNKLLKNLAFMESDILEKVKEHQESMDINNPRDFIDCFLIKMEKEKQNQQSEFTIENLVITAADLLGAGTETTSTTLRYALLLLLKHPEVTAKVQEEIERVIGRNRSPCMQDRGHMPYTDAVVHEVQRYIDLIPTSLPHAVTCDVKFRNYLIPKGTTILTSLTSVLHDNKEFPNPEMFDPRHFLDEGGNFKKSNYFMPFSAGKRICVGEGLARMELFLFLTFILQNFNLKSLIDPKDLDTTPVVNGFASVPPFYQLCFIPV
Sequence of Progesterone receptor (Homo sapiens) (P06401 whole entry, looked up): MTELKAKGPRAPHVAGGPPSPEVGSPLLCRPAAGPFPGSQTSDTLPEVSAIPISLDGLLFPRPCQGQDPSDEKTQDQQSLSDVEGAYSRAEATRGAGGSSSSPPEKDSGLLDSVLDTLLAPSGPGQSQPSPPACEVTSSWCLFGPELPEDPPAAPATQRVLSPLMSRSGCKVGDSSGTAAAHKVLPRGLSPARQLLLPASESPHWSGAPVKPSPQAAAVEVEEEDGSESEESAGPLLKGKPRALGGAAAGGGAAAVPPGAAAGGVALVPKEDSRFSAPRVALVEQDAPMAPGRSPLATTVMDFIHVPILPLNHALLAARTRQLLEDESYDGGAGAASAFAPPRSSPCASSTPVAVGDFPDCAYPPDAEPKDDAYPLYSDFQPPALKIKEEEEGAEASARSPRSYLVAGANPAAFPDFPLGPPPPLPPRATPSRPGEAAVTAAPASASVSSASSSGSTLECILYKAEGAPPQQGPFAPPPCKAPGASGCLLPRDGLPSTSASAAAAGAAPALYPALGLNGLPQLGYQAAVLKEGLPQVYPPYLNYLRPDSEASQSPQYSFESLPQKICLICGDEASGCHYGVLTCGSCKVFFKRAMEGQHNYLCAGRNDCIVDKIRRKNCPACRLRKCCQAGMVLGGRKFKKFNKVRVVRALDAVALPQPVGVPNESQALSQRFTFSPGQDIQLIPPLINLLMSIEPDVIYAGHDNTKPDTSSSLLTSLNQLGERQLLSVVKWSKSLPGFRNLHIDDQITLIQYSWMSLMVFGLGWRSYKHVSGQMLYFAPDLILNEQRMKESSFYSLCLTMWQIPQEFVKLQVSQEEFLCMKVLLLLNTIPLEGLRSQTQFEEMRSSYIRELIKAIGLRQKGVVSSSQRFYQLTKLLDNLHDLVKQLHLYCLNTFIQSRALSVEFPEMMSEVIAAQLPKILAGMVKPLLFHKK
Sequence of Thyrotropin-releasing hormone receptor (Homo sapiens) (P34981 whole entry, looked up): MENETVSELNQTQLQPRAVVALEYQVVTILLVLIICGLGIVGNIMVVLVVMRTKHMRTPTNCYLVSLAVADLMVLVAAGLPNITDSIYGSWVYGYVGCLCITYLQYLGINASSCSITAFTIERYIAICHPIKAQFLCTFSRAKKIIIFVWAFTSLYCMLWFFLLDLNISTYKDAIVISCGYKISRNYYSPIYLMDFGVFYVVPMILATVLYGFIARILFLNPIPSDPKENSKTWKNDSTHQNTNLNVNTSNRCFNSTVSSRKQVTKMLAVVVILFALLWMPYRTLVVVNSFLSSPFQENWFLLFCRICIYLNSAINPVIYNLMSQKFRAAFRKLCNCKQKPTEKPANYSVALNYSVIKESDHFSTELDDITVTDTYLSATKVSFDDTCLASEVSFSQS
Sequence of Nuclear receptor subfamily 1 group I member 2 (Homo sapiens) (O75469 whole entry, looked up): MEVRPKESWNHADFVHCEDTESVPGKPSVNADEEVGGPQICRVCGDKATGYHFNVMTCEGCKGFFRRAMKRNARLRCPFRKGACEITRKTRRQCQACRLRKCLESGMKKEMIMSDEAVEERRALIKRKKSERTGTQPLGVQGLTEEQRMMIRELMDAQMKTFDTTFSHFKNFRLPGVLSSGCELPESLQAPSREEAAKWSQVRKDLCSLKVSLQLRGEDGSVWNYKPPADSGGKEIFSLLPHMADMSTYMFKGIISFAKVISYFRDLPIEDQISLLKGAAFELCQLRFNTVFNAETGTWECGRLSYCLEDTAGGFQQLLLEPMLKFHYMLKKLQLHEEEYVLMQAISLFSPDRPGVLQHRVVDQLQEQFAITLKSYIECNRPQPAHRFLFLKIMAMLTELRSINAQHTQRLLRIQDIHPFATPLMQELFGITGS
Sequence of Nuclear receptor subfamily 1 group I member 2 (Rattus norvegicus) (Q9R1A7 whole entry, looked up): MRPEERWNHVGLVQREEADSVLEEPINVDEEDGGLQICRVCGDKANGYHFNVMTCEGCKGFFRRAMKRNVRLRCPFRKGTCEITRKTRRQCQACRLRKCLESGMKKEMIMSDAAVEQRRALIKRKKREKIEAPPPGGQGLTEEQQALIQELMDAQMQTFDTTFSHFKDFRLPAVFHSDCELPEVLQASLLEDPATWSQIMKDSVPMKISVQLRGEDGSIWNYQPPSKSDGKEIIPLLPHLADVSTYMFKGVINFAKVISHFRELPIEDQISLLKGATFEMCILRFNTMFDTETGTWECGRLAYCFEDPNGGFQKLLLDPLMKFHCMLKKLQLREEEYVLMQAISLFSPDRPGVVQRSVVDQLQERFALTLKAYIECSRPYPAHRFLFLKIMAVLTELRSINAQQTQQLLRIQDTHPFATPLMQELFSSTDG

As for `CN(C)CCOC(c1ccccc1)c1ccccc1`, the Potency result in assay [1], in assay [2], in assay [3], in [4], in assay [5] and in [6] was “inactive” each time. The Potency entry in [8], in [9], in [10], in [11], in [12] and in [13] was “inactive” each time. In assay [7], the molecule was called inactive.
For `O=C1O[C@H]([C@@H](O)CO)C(O)=C1O`, the Potency entry in assay [1], in assay [2], in assay [3], in assay [4], in assay [5] and in assay [6] was “inactive” in each case. Also, the Potency result in assay [10], in assay [11], in assay [14], in assay [12], in [13] and in assay [16] was “inactive” each time. Also, the Potency result in assay [18] and in assay [19] was “inactive” throughout. For the same molecule, the molecule was classed as inactive in assay [7] and in [17]. For the same molecule, in assay [15], the max activation was -0.298% (inactive) and -0.0182% (inactive).
On to `NC(CO)(CO)CO`, for which the Potency entry in assay [1], in [3], in [4], in assay [5], in assay [6] and in assay [8] was “inactive” throughout. For the same molecule, the Potency entry in assay [9], in [10], in [11], in assay [14], in assay [12] and in [13] was “inactive” in each case. Also, the Potency result in assay [20], in assay [16], in assay [18] and in assay [19] was “inactive” throughout. Also, the molecule was called inactive in [7] and in [17]. In addition, in assay [15], the max activation was -3.86% (inactive).
Turning to `Cc1cccc(C)c1`, the Potency result in assay [1], in [2], in assay [3], in [4], in [5] and in assay [6] was “inactive” in each case. For the same molecule, the Potency result in assay [8], in assay [9], in [10], in assay [11], in [12] and in [13] was “inactive” in each case. Moreover, in [7], the call was inactive. In addition, the Potency entry in assay [18] was “inactive and 21.8 µM (active)”; in assay [19] it was 68.6 µM (active) and inactive.
With `O=C1NC(=O)C(c2ccccc2)(c2ccccc2)N1`, the Potency entry in assay [1], in [2], in assay [3], in assay [4], in assay [5] and in [6] was “inactive” in each case. The Potency entry in assay [8], in [9], in assay [10], in [11], in assay [12] and in [13] was “inactive” in each case. Also, in assay [7], the outcome was inactive.
Take `CS(=O)(=O)OCCCCOS(C)(=O)=O`: the Potency entry in assay [1], in assay [3], in assay [4], in assay [5], in assay [6] and in assay [8] was “inactive” each time. Besides, the Potency entry in assay [9], in [10], in assay [11], in assay [14], in assay [12] and in [13] was “inactive” in each case. The Potency entry in assay [20] and in [16] was “inactive” in each case. Besides, the molecule was classed as inactive in [7] and in [17]. The max activation in assay [15] is -4.1% (inactive). For the same molecule, the Potency is 35.7 µM (active) in [18]; 56.6 µM (active) and inactive in assay [19].
